The results in this text go back to PubChem BioAssay (NCI).

SMILES strings stand for the structures. This is part of a sample that, as a whole, favours compounds with a hit. Of some 83,000 tested, about 20% had one in any assay.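 Method: cells in 96-well plates; compound added at one concentration; 48 h incubation; percent growth measured; values under 10 scored active.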 A number with no mark means an inactive call. The source made the active and inactive calls.

Among the test systems are EKVX NSCLC; SN12C renal; UO-31 renal; TK-10 renal; ACHN renal; CAKI-1 renal; A498 renal; MOLT-4 leukemia; SR leukemia; CCRF-CEM leukemia.
Common to all, as to test: NCI-60 one-dose screen, 48 h (100 = growth as untreated, 0 = no growth, -100 = all killed)
Holding throughout (conditions): 10 µM

With `COc1cc(/C=N/NC(=O)c2ccccc2Nc2ccnc(C(F)(F)F)c2)ccc1O`, the growth in the assay on EKVX NSCLC was 106%; in the assay on SN12C renal, 122%; with UO-31 renal, 98.1%; in the assay on TK-10 renal, 147%; with ACHN renal it was 111%; in the assay with CAKI-1 renal it was -21.2% (active). The growth with A498 renal was 116%; in the assay with MOLT-4 leukemia it was -89.5% (active); with SR leukemia it was -48.1% (active).

As to `CN(C)CCNC(=O)c1cccn2c(=O)c3cc4ccccc4cc3nc12`, the growth is 16.1% in the assay on EKVX NSCLC; 7.89% (active) in the assay with SN12C renal; 18.2% with UO-31 renal; -29% (active) with TK-10 renal; 14.7% in the assay with ACHN renal; -2.45% (active) in the assay on CAKI-1 renal. The growth in the assay on A498 renal was -56.7% (active); in the assay on MOLT-4 leukemia, -27.2% (active); with SR leukemia, -29.9% (active).

Regarding `O=C1C(c2ccccc2)C2C=CC(C2)N1O` (configuration not stated), the growth in the assay with EKVX NSCLC is 101%; in the assay on SN12C renal, 102%; in the assay on UO-31 renal, 68%; in the assay on TK-10 renal, 101%; in the assay on ACHN renal it was 107%; with CAKI-1 renal, 106%. Also, the growth was 82.6% with CCRF-CEM leukemia and 92.5% in the assay with MOLT-4 leukemia.

For the compound `O=C1/C(=C\c2cn(C(=O)c3ccc(Cl)cc3)c3ccccc23)c2ccccc2N1C(=O)c1ccc(Cl)cc1`, the growth is 70.7% in the assay on EKVX NSCLC; 80.8% with SN12C renal; 64.4% with UO-31 renal; 55.3% with TK-10 renal; 63.3% in the assay on ACHN renal; 73.8% in the assay with CAKI-1 renal. Besides, the growth in the assay with A498 renal was 81.1%; in the assay with MOLT-4 leukemia, 61.5%; with SR leukemia, 56.1%.

As for `O=C(/C=C/c1cc2ccccc2[nH]c1=O)c1ccc2c(c1)OCO2`, the growth with EKVX NSCLC was 95.9%; with SN12C renal, 93.5%; with UO-31 renal, 63.7%; with TK-10 renal, 97.3%; in the assay with ACHN renal, 103%; in the assay on CAKI-1 renal it was 118%. The growth in the assay on A498 renal was 97.6%; in the assay on SR leukemia it was 52.5%.

For `COc1cc(/C=N/NC(=O)c2ccccc2Nc2cccc(C(F)(F)F)c2)cc(OC)c1OC`, the growth is 53.5% in the assay on EKVX NSCLC; 57.4% in the assay with SN12C renal; 41.4% in the assay with UO-31 renal; -18.2% (active) with TK-10 renal; 2.47% (active) in the assay with ACHN renal; 29.2% in the assay on CAKI-1 renal. For the same compound, the growth was -13.2% (active) in the assay on A498 renal, 28.3% with MOLT-4 leukemia and -4.43% (active) in the assay with SR leukemia.

Regarding `Cc1ccc(Nc2nnc(-c3cc(-c4ccncc4)n(-c4ccccc4)n3)s2)cc1`, the growth is 97.7% with EKVX NSCLC; 88.5% in the assay on SN12C renal; 40.3% in the assay with UO-31 renal; 102% in the assay with TK-10 renal; 83% in the assay with ACHN renal; 85.9% in the assay with CAKI-1 renal. For the same compound, the growth in the assay on CCRF-CEM leukemia is 35.7%; in the assay on MOLT-4 leukemia it was 59.5%; in the assay with SR leukemia, 63.6%.

Consider `COc1ccc(Cl)cc1C(=O)Nc1nc2ccc(Cl)cc2s1`, for which the growth with EKVX NSCLC is 76.2%; in the assay with SN12C renal it was 91.7%; with UO-31 renal, 58.2%; in the assay with TK-10 renal, 127%; with ACHN renal, 85.9%; in the assay with CAKI-1 renal, 84.4%. For the same compound, the growth in the assay on CCRF-CEM leukemia is 86.4%; in the assay with MOLT-4 leukemia, 95.6%; with SR leukemia it was 87.7%.

`CCN(CCCCCCN1CC(=O)N(CCCCCCN(CC)Cc2ccccc2OC)CC1=O)Cc1ccccc1OC`: the growth in the assay on EKVX NSCLC was 72.9%; in the assay with SN12C renal, 93.9%; in the assay on UO-31 renal, 91.9%; in the assay on TK-10 renal, 87.6%; with ACHN renal it was 110%; in the assay with CAKI-1 renal, 90.3%. Also, the growth in the assay on MOLT-4 leukemia is 42.7%; with SR leukemia it was 39.3%.

On to `Cc1cc(N(CCCNc2ccnc3cc(Cl)ccc23)Cc2cccs2)nc(Cl)n1`, for which the growth in the assay with EKVX NSCLC was 48%; with SN12C renal it was 58.4%; with UO-31 renal it was 27.8%; in the assay with TK-10 renal, 50.4%; with ACHN renal, 56.7%; in the assay on A498 renal, 28.5%. Further, the growth with CCRF-CEM leukemia is 42%; with MOLT-4 leukemia, 11.2%; in the assay with SR leukemia it was 0.473% (active).

As to `Nc1cc2c(cc1Cl)-c1ccc([N+](=O)[O-])cc1/C2=N\O`, the growth in the assay on EKVX NSCLC was 66%; with SN12C renal, 88.2%; in the assay with UO-31 renal, 33.3%; in the assay on TK-10 renal it was 48.7%; in the assay with ACHN renal, 63.3%; in the assay with CAKI-1 renal, 55.6%. Moreover, the values for the growth in the assay with CCRF-CEM leukemia, in the assay with MOLT-4 leukemia and in the assay on SR leukemia were 28.7%, 37.9% and 10.8%, respectively.

In the case of `COc1cccc(-c2cc(-c3cccc(NS(C)(=O)=O)c3)nc(N)c2C#N)c1O`, the growth in the assay with EKVX NSCLC is 32.6%; with SN12C renal, 50.7%; with UO-31 renal, 15.3%; in the assay with TK-10 renal it was 71.3%; in the assay with ACHN renal, 43.3%; with CAKI-1 renal, -11.9% (active). Also, the growth in the assay with CCRF-CEM leukemia is 12.3%; in the assay with MOLT-4 leukemia it was 35%; in the assay on SR leukemia, 24.6%.

With `COc1ccccc1/C=C/C(=O)c1ccccc1`, the growth in the assay with EKVX NSCLC was 98.6%; in the assay with SN12C renal, 91.6%; in the assay on UO-31 renal, 60.1%; in the assay on TK-10 renal it was 104%; in the assay with ACHN renal it was 84.2%; in the assay with A498 renal it was 108%. Further, the values for the growth in the assay on CCRF-CEM leukemia, with MOLT-4 leukemia and in the assay on SR leukemia were 29%, 46% and 10.5%, respectively.

On to `CN(C)CCCn1c(=O)c2ccccc2c2cnc3[nH]ccc3c21`, for which the growth in the assay with EKVX NSCLC is 10.5%; with SN12C renal, 10.2%; in the assay with UO-31 renal it was 0.877% (active); in the assay on TK-10 renal, 8.77% (active); in the assay with ACHN renal, -1.65% (active); in the assay on CAKI-1 renal it was 22.5%. Besides, the growth with CCRF-CEM leukemia was 18.6%; in the assay on MOLT-4 leukemia, -5.39% (active); in the assay on SR leukemia, -35% (active).

In the case of `COC(=O)c1ccc(=O)oc1`, the growth in the assay on EKVX NSCLC is 98.6%; in the assay with SN12C renal it was 85.8%; in the assay on UO-31 renal it was 75.7%; with TK-10 renal, 103%; in the assay on ACHN renal it was 98.9%; in the assay with CAKI-1 renal, 101%. The growth with CCRF-CEM leukemia was 101%; with MOLT-4 leukemia it was 94%; in the assay with SR leukemia, 89.2%.
